This is part of a sample that, as a whole, favours compounds with a hit. Of some 83,000 tested, about 20% had one in any assay.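 Single-dose data. Exposure time 48 hours. Values below 10 considered active.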 Values without a mark were called inactive. The source made the active and inactive calls.

The subject of this assay is OVCAR-3 ovarian. Nature of the assay: NCI-60 one-dose screen, 48 h (100 = growth as untreated, 0 = no growth, -100 = all killed). Particulars: 10 µM unless noted. As for the experimental part:
Growth inhibition of the OVCAR-3 human tumor cell line is measured as a screen for anti-cancer activity. Cells are grown in 96 well plates and exposed to the test compound for 48 hours. Compounds are tested at a single concentration, which is 10^-5 M for most compounds. The reported endpoint is percent growth (GI% or GIPRCNT), where numbers from 0 - 100% represent growth inhibition, and numbers from -100% - 0 represent cell death. For example, a value of 40 represents 60% growth inhibition. A value of 0 means no net growth occurred over the course of the experiment. A value of -40 indicates 40% of cells at the beginning of the experiment died by the end of the experiment. A value of -100 means all cells are dead at the end of the experiment.
NCI-60 Human Tumor Cell Lines Screen was performed using the standard one-dose NCI protocol, which is described in more detail at https://dtp.cancer.gov/discovery_development/nci-60/default.htm.
Compounds with GIPRCNT values below 10 were considered active. Activity score was based on GIPRCNT using the following formula: […]
Score is 0 for GIPRCNT values of 100 or above, 50 for GIPRCNT values of 0, and 100 for GIPRCNT values of -100.
As to `CC(=O)C(CO)C(=O)Nc1ccccc1` (stereo not given), the growth is 110%.
Take `CC1CCCCC[N+]12CCCC2` (stereo not given): the growth was 116%.
To `O=C(/C=C1\C(=O)N(Cc2ccc([N+](=O)[O-])cc2)c2ccccc21)c1ccc(OCCN2CCCCC2)cc1` belongs -93.8% (active); to `O=C(Nn1cnc2ccccc21)N1CCCC1`, 104%.
`Clc1ccc(N/N=C(\c2ccccc2)c2ccccn2)nc1`: the growth is 12.3%.
As for `CC(O)CN(CCO)CCN(CCO)CC(C)O` (stereo not given), the figure is 112%.
As for `COc1cc(C(=O)Nc2ccc(N(C)C)cc2)cc(OC)c1OC`, the figure is 101%.
For the compound `COc1cc(N2C(=O)C=CC2=O)ccc1N1C(=O)C=CC1=O`, the growth was 104%.
In the case of `O=c1[nH]c2cc(O)ccc2n2cc3c(F)cccc3c12`, the growth is 30.3%.
As for `CC1=C[C@@H]2c3c(c(O)c(O)c4oc5cc(O)cc(O)c5c(=O)c34)[C@@H](c3cc(O)c(O)c4oc5cc(O)cc(O)c5c(=O)c34)[C@@H]2C(C)(C)C1`, the growth is -10.4% (active).
As to `Nc1ccc(S(=O)(=O)c2ccc(NO)cc2)cc1`, the growth was 131%.
To `COc1cc(Cn2ccc3c2-c2oncc2CC3)cc(OC)c1` belongs 4.85% (active); to `CCOC(=O)c1cc(-c2ccc(OC)cc2)[nH]c1NNC(=O)CCOC`, 82.5%; to `CC(C)C(=O)c1ccc(Cl)s1`, 106%.
With `CCCNC(=O)Oc1ccc(/C(=C(/CC)Cc2ccccc2)c2ccc(OCCN(CC)CC)cc2)cc1`, the growth is 79.5%.
In the case of `O=S(=O)(O)CCI`, the growth is 114%.
With `O=C(N/N=C/c1coc2ccccc2c1=O)c1cc2oc(-c3ccccc3)cc2[nH]1`, the growth was 99.8%.
As for `CCCCCCCCCC[N+](C)(C)C`, the figure is 5.8% (active).
As for `CCCOC(=O)c1c(C)n(C)c2scc[n+]12`, the figure is 71.2%.
To `CC(Br)c1nc2ccccc2cc1C(N)=O` (stereo not given) belongs 105%; to `O=C1CSC(c2ccccc2Cl)N1c1nnc(-c2ccncc2)o1` (stereo not given), 108%.
Regarding `C[C@@H](c1ccc2c(c1)[nH]c1ccc(Cl)cc12)c1nc2ccccc2[nH]1`, the growth is 86.7%.
As for `N#Cc1c2ncccc2c2nnc3cc(Cl)c(Cl)cc3n12`, the figure is 70.2%.
For `O=C(Nc1cccc2[nH]c(C(F)(F)F)nc12)c1ccc(F)cc1`, the growth is 66%.
As for `O=S(=O)(Cc1cccc2c(CS(=O)(=O)c3ccc(Cl)cc3)cccc12)c1ccc(Cl)cc1`, the figure is 95.9%; as for `O=C(O)c1ccc(-c2nn(-c3ccc(C(=O)O)cc3)cc2CNc2ccc(Br)cc2)cc1`, 104%; as for `CC/C(=N\Nc1nc2ccccc2n1C)c1ccccn1`, 25.8%.
As for `Cn1cnc2nc[nH]c2c1=S`, the figure is 115%; as for `COc1ccc(OC)c(Cn2cc3c(c2-c2ccccc2)CCc2cnoc2-3)c1`, 17.9%.
As for `CC(O)CN(CC(C)O)N(CC(C)O)CC(C)O` (stereo not given), the growth is 109%.
Turning to `Oc1ccccc1/C=N/N=C\c1ccccc1Cl`, the growth was 84.1%.
Turning to `CC(=O)O.[In]`, the growth was 116%.
Turning to `COc1cc2ncnc(Nc3ccc4c(cnn4C(=O)Nc4ccccc4)c3)c2cc1OC`, the growth is 95.7%.
To `CCCCCCC(C)N(CC(C)(C)O)C(=O)c1ccc([N+](=O)[O-])cc1` (stereo not given) belongs 113%; to `O=C(NCCCl)Nc1nccnc1OCc1ccc(F)cc1`, 117%.
In the case of `O=C1NCCN1/N=C/c1c(Cl)nc2n1CCS2`, the growth was 106%.
Turning to `CC(=O)Nc1ccc(CC#N)cc1Br`, the growth is 108%.
Take `CC1(C)NC(=S)NC1=O`: the growth was 112%.
`C[n+]1c2ccccc2c(Nc2ccc(NS(=O)(=O)CCCCN=C(N)N)cc2)c2ccc(N)cc21`: the growth is 68.5%.
As for `CCCCN(CCCC)CC(O)CN(CC)CC` (stereo not given), the figure is 113%.

The values are drawn from PubChem BioAssay (NCI).
